Inconclusive results are not listed. Active and inactive are the calls of the source. Calls come from the whole dose curve; as a rule, active = well fitted activation curve with a large enough effect in the main read-out, with a control signal flat; inconclusive = small, poorly fitted or top-dose-only effect, or effect the other way, or a change in a side signal; inactive = no such curve, though single readings can be large or run the other way.
Key:
[1] = Confirmation Concentration-Response Assay for Agonists of the Thyroid Stimulating Hormone Receptor; details: HEK293 TSHR-CNG cells, membrane potential dye, cAMP; measured here: parental HEK293 counter-screen max; for activation: % of control where 0% means no effect
Excerpt: (§1) NIH Chemical Genomics Center [NCGC] NIH Molecular Libraries Screening Centers Network [MLSCN] MLSCN Grant: 1 X01 MH080680-01 PI Name: Dr. Marvin Gershengorn, NIH NCGC Assay Overview: Thyroid Stimulating Hormone Receptor TSH is an alpha/beta heterodimeric glycoprotein hormone secreted from the anterior pituitary gland which belongs to the glycoprotein hormone family. The actions of TSH are mediated by a seven-transmembrane receptor, which upon TSH binding couples preferentially to the G-alpha (s) protein (Gs), resulting in activation of adenylate cyclase and increase in cyclic adenosine 3', 5' monophosphate (cAMP). The TSH receptor (THSR) is mainly expressed in thyroid follicular cells and regulates their growth and function. Recombinant TSH is used to activate TSHR in patients with thyroid cancer receiving thyroid hormone suppression therapy and to screen for residual tumor after surgery, but it is expensive and must be administered intramuscularly. An orally active small molecule TSHR agonist would serve as an invaluable research tool for studying TSHR pharmacology and physiology, and would have multiple advantages in therapeutic settings. However, no selective small molecule agonist of the TSH receptor exists, and no small molecule screen for TSHR agonists has ever been reported. This cell based assay utilized a cyclic nucleotide gated ion channel (CNG) as a biosensor for cAMP induction by potential TSHR agonists. TSHR cell line HEK 293 cells stably expressing the TSHR as well as a modified CNG were purchased from BD biosciences. Stimulation of cAMP production causes the CNG to open and subsequent membrane depolarization to occur. A fluorescent membrane potential dye (BD biosciences) was utilized to detect cAMP stimulation in TSHR cells. The cells were maintained in DMEM medium (Invitrogen) containing 10 % FBS (Hyclone), 100 units/ml Penicillin, 100 ug/ml Streptomycin (Invitrogen), and 250 ug/ml Geneticin (Invitrogen) and 1 ug/ml Puromycin (Invitrogen) at 37C in 5% CO2. HEK 293 cells expressing CNG but without TSHR (parental cells) were used in concert to control for compounds signaling through endogenous receptors and targets of HEK 293 cells.
(§2) NCGC Assay Protocol Summary: High Throughput Screening. Freshly passaged cells (TSHR or parental) were dispensed into 1536-well assay plates at 4 ul/well in DMEM containing phenol red (Invitrogen), 10% FCS (Hyclone), and 100 units/ml Penicillin, 100 ug/ml Streptomycin (Invitrogen) and incubated at 37 C with 5% CO2 for 20 to 36 hrs before the robotic screening. The screen was initiated by addition of 4 ul/well membrane potential dye containing 100 uM RO 20-1724 (Sigma Aldrich), followed by 60 min incubation at room temperature to allow for dye equilibration across the cell membrane. 23 nl/well compound or control was then added to the assay plates, which were incubated for additional 30 min before reading a Envision fluorescence plate reader (Perkin Elmer) in bottom-read mode for fluorescence intensity (emission at 590 nm). Keywords: Thyroid-stimulating hormone TSH, TSHR, TSHR agonist, quantitative high throughput screening, qHTS, HTS, probe identification, CNG, cAMP, cyclic nucleotide gated ion channel PubChem

[2] = biological target: Thyrotropin receptor (Homo sapiens) (UniProt P16473); assay: as above; details: HEK293 TSHR-CNG cells, membrane potential dye, cAMP; series mostly up to 25.6 µM
Chain of Thyrotropin receptor (Homo sapiens) (P16473 whole entry, looked up): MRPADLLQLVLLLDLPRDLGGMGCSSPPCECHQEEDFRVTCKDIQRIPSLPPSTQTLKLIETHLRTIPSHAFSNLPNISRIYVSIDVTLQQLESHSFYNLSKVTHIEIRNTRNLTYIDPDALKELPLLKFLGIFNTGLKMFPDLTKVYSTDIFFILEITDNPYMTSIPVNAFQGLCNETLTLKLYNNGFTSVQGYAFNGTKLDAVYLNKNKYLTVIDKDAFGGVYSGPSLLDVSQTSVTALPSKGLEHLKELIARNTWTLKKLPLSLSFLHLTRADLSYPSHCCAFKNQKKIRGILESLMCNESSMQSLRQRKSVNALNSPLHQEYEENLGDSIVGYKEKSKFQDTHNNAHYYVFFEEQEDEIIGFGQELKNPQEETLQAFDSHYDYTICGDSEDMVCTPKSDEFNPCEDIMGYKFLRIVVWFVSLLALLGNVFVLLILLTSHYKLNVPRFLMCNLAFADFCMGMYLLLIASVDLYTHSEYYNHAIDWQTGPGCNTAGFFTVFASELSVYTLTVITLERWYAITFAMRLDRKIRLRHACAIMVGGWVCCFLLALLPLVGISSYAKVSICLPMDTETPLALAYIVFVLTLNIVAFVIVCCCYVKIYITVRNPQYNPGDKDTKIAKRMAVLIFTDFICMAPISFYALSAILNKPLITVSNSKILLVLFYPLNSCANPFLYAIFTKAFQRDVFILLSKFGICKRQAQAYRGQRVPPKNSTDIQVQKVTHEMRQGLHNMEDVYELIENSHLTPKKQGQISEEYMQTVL
Excerpt: as §1, §2
Potency is the fitted concentration of half-maximal effect.

Compound	max response [1] [%]	Potency [2]
CCOC(=O)C1=C(C)OC(N)=C(C(=O)OC)C12C(=O)Nc1ccc(Br)cc12 (centres undefined)	-4.55	inactive
CCn1c(C)c(C(=O)O)c2cc(OC)ccc21	6.15	inactive
CCC(=NCC1CCCO1)c1c(O)n(Cc2ccccc2)c(=O)[nH]c1=O (centres undefined)	5.62	inactive
C=CCN1C(=O)C2(C(C(=O)OCC)=C(N)Oc3c2c(=O)oc2ccccc32)c2ccccc21 (centres undefined)	-4.89	5.01 µM (active)
O=c1[nH]c(=O)n(Cc2ccco2)c(O)c1C=NC1CC1	5.23	inactive
CN(C)c1ccc(CN2CC=C(c3ccc(F)cc3)CC2)cc1	5.57	inactive
O=C(Nc1nc2ccccc2n1CCN1CCCC1)c1ccc(Cl)cc1	-11	inactive

Source: PubChem BioAssay AID939 (National Center for Advancing Translational Sciences (NCATS), 2007)
